Records with an inconclusive call do not appear. Where a call stands in place of a potency, no number is given. A number with no mark means an inactive call. The source made the active and inactive calls. Unless noted, calls follow the shape of the dose curve; as a rule, active = well fitted curve in either direction with a large enough effect (not every such curve was filed as active); inconclusive = small, poorly fitted or top-dose-only effect, or another doubt; inactive = flat fitted curve, though single readings scatter.
Assays:
[1] = target: Cytochrome P450 1A2 (Homo sapiens) (UniProt P05177); assay: p450-cyp1a2 (AID 410; calls by dose curve; also: potency is read from the fitted curve at half-maximal effect)
Sequence of Cytochrome P450 1A2 (Homo sapiens) (P05177 whole entry, looked up): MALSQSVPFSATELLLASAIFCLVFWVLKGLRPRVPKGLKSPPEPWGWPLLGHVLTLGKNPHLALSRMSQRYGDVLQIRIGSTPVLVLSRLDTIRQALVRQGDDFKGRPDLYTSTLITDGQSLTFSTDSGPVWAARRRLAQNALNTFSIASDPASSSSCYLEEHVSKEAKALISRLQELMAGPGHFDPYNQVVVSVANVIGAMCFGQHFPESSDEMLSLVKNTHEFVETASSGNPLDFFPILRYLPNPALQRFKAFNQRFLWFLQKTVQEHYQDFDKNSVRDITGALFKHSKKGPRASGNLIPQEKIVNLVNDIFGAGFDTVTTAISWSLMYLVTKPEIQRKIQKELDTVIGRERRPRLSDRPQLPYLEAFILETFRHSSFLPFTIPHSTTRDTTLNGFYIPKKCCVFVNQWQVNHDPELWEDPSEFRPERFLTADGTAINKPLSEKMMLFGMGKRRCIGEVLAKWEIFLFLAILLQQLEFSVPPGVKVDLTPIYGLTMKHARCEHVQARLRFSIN
Procedure, shortened: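 O-Demethylation of luciferin 6' methyl ether by human CYP1A2 is monitored as luciferase luminescence. Substrate sits at Km (100uM); enzyme is 20nM. Values are scaled to 57 uM furafylline as maximal inhibition.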

[2] = target: Mitogen-activated protein kinase 10 (Mus musculus) (UniProt Q61831); assay: JNK3 AlphaScreen Assay (AID 530);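 also: kinase came from lysate of stimulated human HepG2 cells; signal reports phosphorylation of biotinylated GST-cJun 1-79 at Ser73 with 10 µM ATP; series mostly up to about 57 µM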
Procedure, shortened: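 Activity was read by AlphaScreen after JNK3-containing HepG2 lysate (cytokine pre-activated) phosphorylated biotinylated GST-cJun with 10 uM ATP at room temperature. Phospho-Ser73 cJun antibody with Protein-A acceptor beads provided detection.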

[3] = target: 3',5'-cyclic-AMP phosphodiesterase 4B (Homo sapiens) (UniProt Q07343); assay: qHTS Assay for Inhibitors of PDE-IV (AID 607; active = well fitted activation curve with a large enough effect in the main read-out, with a control signal flat, not every such curve was filed as active)
Sequence of 3',5'-cyclic-AMP phosphodiesterase 4B (Homo sapiens) (Q07343 whole entry, looked up): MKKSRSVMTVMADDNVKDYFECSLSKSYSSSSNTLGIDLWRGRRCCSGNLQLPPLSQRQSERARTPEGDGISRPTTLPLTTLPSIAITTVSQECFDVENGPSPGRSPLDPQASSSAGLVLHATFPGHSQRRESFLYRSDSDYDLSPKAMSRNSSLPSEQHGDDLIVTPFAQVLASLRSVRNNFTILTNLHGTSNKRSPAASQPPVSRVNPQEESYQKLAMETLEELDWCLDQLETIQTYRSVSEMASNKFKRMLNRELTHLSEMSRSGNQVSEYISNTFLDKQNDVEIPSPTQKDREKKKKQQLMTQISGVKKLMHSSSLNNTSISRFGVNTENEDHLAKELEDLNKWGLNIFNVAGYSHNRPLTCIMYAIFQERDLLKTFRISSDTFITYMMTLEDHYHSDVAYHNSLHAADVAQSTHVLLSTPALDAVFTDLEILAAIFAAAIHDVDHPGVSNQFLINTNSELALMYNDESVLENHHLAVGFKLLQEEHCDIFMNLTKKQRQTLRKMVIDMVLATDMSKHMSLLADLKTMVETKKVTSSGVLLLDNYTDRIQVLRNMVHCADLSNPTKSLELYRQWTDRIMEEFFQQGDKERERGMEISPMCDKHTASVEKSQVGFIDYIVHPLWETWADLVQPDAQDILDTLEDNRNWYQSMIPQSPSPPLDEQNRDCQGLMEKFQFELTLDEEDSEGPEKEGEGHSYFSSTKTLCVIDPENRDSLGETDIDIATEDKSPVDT
Procedure, shortened: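 Cell-based read-out of cAMP via a modified cyclic nucleotide-gated channel and membrane potential dye (535/590 nm) in HEK293 cells expressing PDE4 endogenously. Compounds tested up to 22.9 uM final; 100 uM RO 20-1724 reference.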

SMILES	Potency [1]	Potency [2]	Potency [3]
COC(=O)[C@@]1(Cc2ccc(F)cc2)[C@H]2c3cc(C(=O)N4CCCC4)n(CCO)c3C[C@H]2CN1C(=O)c1ccccc1	25.1 µM (active)	inactive	–
COC(=O)[C@@]1(Cc2ccc(F)cc2)[C@@H]2C(=CC(=O)[C@H]2CC(=O)C(=O)N(C)C)CN1C(=O)c1ccccc1	inactive	inactive	inactive
C[C@@]1(C(NC(=O)Cc2ccc(C(F)(F)F)cc2)c2ccc(-c3ccccc3)cc2)C[C@H]1C1CCCCC1 (stereo not given in full)	inactive	inactive	inactive
C[C@@H](C(=O)Nc1ccc2ccccc2c1)[C@@H]1C[C@@]1(C)[C@@H](NC(=O)Oc1ccc(F)cc1)c1ccccc1	inactive	inactive	inactive
CC(=O)N1CC2(CC2)CC1c1ccccc1 (stereo not given)	inactive	inactive	inactive
CCc1c2c(nc3cccc(OC)c13)OC(CC)C2 (stereo not given)	2 µM (active)	inactive	inactive
CCCC/C=C/C(NC(=O)C(C)(C)C)c1ccccc1 (stereo not given)	20 µM (active)	inactive	inactive
CCC#CCOCC(=S)Nc1ccccc1	15.8 µM (active)	inactive	–
CCC[C@@H]1C[C@@]1(CCC)C(NC(=O)c1ccc(-c2ccccc2)cc1)c1cccc(Cl)c1 (stereo not given in full)	inactive	inactive	inactive

Source: PubChem BioAssay (NCATS)
